From PubChem BioAssay (NCATS)
Values joined by “and” are separate entries in the source; they are usually repeats but may differ in a detail not shown here. Equal entries are not always repeated. Records with an inconclusive call do not appear. Some compounds were tested as several samples or in several runs, with calls that do not always agree. Unmarked numbers belong to inactive results. Active and inactive are the calls of the source. Calls follow the shape of the dose curve; as a rule, active = well fitted inhibition curve with a large enough effect; inconclusive = small, poorly fitted or top-dose-only effect; inactive = flat fitted curve, though single readings scatter.

What was measured:
CRL-7250 = normal cell line; assay: Cytotoxic Profiling of Annotated Libraries Using Quantitative High-Throughput Screening (AID 1296008); settings: Five cell lines viability, CellTiter-Glo ATP luminescence, 48-72 h; max response: active compounds read low; as to max response: % is scaled to controls: 0 for no effect and ±100 for the full control effect
Procedure, shortened: (§1)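 Cells exposed to compounds for 48 or 72 hr at 37 degrees Celsius. Viability read as ATP-coupled luminescence with CellTiter-Glo after 10 min at room temperature.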

KB-3-1 = assay: as above; settings: Five cell lines viability, CellTiter-Glo ATP luminescence, 48-72 h; max response: active compounds read low
Procedure, shortened: as §1

NIH3T3 = assay: as above; settings: Five cell lines viability, CellTiter-Glo ATP luminescence, 48-72 h; max response: active compounds read low
Procedure, shortened: as §1

HaCat = assay: as above; settings: Five cell lines viability, CellTiter-Glo ATP luminescence, 48-72 h; max response: active compounds read low
Procedure, shortened: as §1

HEK293 = assay: as above; settings: Five cell lines viability, CellTiter-Glo ATP luminescence, 48-72 h; max response: active compounds read low
Procedure, shortened: as §1

HB3 = assay: qHTS profiling for inhibitors of Plasmodium falciparum proliferation (AID 504749); settings: P. falciparum in erythrocytes, SYBR Green DNA, 72 h; series mostly up to 28.7 µM
Procedure, shortened: (§2)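 Readout was DNA-dye fluorescence from lysed cultures, ex 485/em 535 nm. Parasitized red cells had grown 72 h with compound; data scaled between 0.29 uM artemisinin and DMSO wells and corrected using vehicle-only plates.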

ICS = assay: as above; settings: P. falciparum in erythrocytes, SYBR Green DNA, 72 h; series mostly up to 28.7 µM
Procedure, shortened: as §2

JCK = assay: as above; settings: P. falciparum in erythrocytes, SYBR Green DNA, 72 h; series mostly up to 28.7 µM
Procedure, shortened: as §2

N140 = assay: as above; settings: P. falciparum in erythrocytes, SYBR Green DNA, 72 h; series mostly up to 28.7 µM
Procedure, shortened: as §2

P93_24 = assay: as above; settings: P. falciparum in erythrocytes, SYBR Green DNA, 72 h; series mostly up to 28.7 µM
Procedure, shortened: as §2

P94_40 = assay: as above; settings: P. falciparum in erythrocytes, SYBR Green DNA, 72 h; series mostly up to 28.7 µM
Procedure, shortened: as §2

PAD = assay: as above; settings: P. falciparum in erythrocytes, SYBR Green DNA, 72 h; series mostly up to 28.7 µM
Procedure, shortened: as §2

PC15 = assay: as above; settings: P. falciparum in erythrocytes, SYBR Green DNA, 72 h; series mostly up to 28.7 µM
Procedure, shortened: as §2

PC26 = assay: as above; settings: P. falciparum in erythrocytes, SYBR Green DNA, 72 h; series mostly up to 28.7 µM
Procedure, shortened: as §2

PC49 = assay: as above; settings: P. falciparum in erythrocytes, SYBR Green DNA, 72 h; series mostly up to 28.7 µM
Procedure, shortened: as §2

SC27B = assay: as above; settings: P. falciparum in erythrocytes, SYBR Green DNA, 72 h; series mostly up to 28.7 µM
Procedure, shortened: as §2

TAB109 = assay: as above; settings: P. falciparum in erythrocytes, SYBR Green DNA, 72 h; series mostly up to 28.7 µM
Procedure, shortened: as §2

TAB113 = assay: as above; settings: P. falciparum in erythrocytes, SYBR Green DNA, 72 h; series mostly up to 28.7 µM
Procedure, shortened: as §2

TAB165 = assay: as above; settings: P. falciparum in erythrocytes, SYBR Green DNA, 72 h; series mostly up to 28.7 µM
Procedure, shortened: as §2

W2 = assay: as above; settings: P. falciparum in erythrocytes, SYBR Green DNA, 72 h; series mostly up to 28.7 µM
Procedure, shortened: as §2
Also: nearly all actives have a fitted effect of over 60% in size.
Potency is read from the fitted curve at half-maximal effect.

Structure (SMILES): C[C@@H](Cc1cc2c(c(C(N)=O)c1)N(CCCO)CC2)NCCOc1ccccc1OCC(F)(F)F
- Potency (CRL-7250): 20600 nM (active)
- max response (KB-3-1): -7.67%

Structure (SMILES): CCc1c(O)cc(O)c(C(=O)c2ccc(OCCN3CCOCC3)c(OC)c2)c1CC(=O)N(CCOC)CCOC
- Potency (CRL-7250): 1320 nM (active)
- Potency (NIH3T3): 11800 nM (active)

Structure (SMILES): C=CC(=O)N1CCc2ccc(-n3c(=O)ccc4cnc5ccc(-c6cnn(C)c6)cc5c43)cc21
- Potency (CRL-7250): 3720 nM (active)
- Potency (KB-3-1): 4180 nM (active)

Structure (SMILES): Oc1ccc([C@@H]2Oc3ccc(O)cc3[C@@H]3CCC[C@@H]32)cc1
- max response (CRL-7250): -17% and -0.0013%
- Potency (KB-3-1): 14800 nM (active)

Structure (SMILES): COc1cc(O)c2c(c1)C1OC1C[C@H](O)[C@H](O)C(=O)C=CC[C@H](C)OC2=O (some centres undefined)
- Potency (CRL-7250): 26400 nM (active)
- Potency (HaCat): 23500 nM (active)
- Potency (NIH3T3): 16600 nM (active)

Structure (SMILES): CCOc1cc2c(c(F)c1OCC)C(=N)N(CC(=O)c1cc(N3CCOCC3)c(OC)c(C(C)(C)C)c1)C2
- Potency (HEK293): 16400 nM (active)

Structure (SMILES): Cn1cc(-c2ccc3ncc(Cc4ccc5ncccc5c4)n3n2)cn1
- max response (HEK293): 4.11%
- Potency (HaCat): 20600 nM (active)
- max response (HaCat): -43.1%
- max response (KB-3-1): 8.56% and 1.39%

Structure (SMILES): CC(=O)ON=C1C(c2c(O)[nH]c3cc(Br)ccc23)=Nc2ccccc21
- Potency (HEK293): 14800 nM (active)
- max response (HaCat): -13.8%
- max response (KB-3-1): -15.3%

Structure (SMILES): CN(C)c1ccc2cc(C(=O)N[C@@H](CCCN=C(N)CCl)C(=O)NCc3ccccc3)ccc2c1
- Potency (CRL-7250): 18700 nM (active)
- max response (HaCat): -9.24%
- max response (NIH3T3): -19.2%

Structure (SMILES): Nc1nc(N)c2nc(-c3cccc(O)c3)c(-c3cccc(O)c3)nc2n1
- Potency (HaCat): 14800 nM (active)
- Potency (KB-3-1): 10500 nM (active)

Structure (SMILES): O=C(CCCCCCC(=O)Nc1cccnc1)NO
- Potency (KB-3-1): 14800 nM (active)

Structure (SMILES): CN1CCCN(C(=O)c2cccc(-c3ccc(C=C4C(=O)Nc5ccc(Cl)cc54)o3)c2)CC1
- Potency (HEK293): 1320 nM (active)
- Potency (KB-3-1): 23500 nM (active)

Structure (SMILES): N#Cc1c(C2CCNCC2)cc(-c2c(O)cccc2OCC2CC2)nc1N
- Potency (HEK293): 20900 nM (active)
- max response (HaCat): -15.5%
- max response (KB-3-1): -14.2%
- max response (NIH3T3): -27%

Structure (SMILES): CC(O)(C#Cc1ccc2c(c1)N(c1nc(N)ncc1Cl)CC2)c1nccs1 (centres undefined)
- Potency (HEK293): 26400 nM (active)
- max response (HaCat): -12.6%
- max response (KB-3-1): -15.7%
- max response (NIH3T3): -24.2%

Structure (SMILES): CCCCCN=C(N)NN=Cc1c[nH]c2ccc(OC)cc12
- Potency (HEK293): 7430 nM (active)
- Potency (KB-3-1): 10500 nM (active)
- Potency (NIH3T3): 13200 nM (active)

Structure (SMILES): N#CC(=C(N)Sc1ccc(N)cc1)c1ccccc1C(F)(F)F
- Potency (HaCat): 1660 nM (active)
- max response (KB-3-1): -9.42%

Structure (SMILES): NC(=O)N1CCC(CC(=O)N2CCC([C@H]3c4ncc(Br)cc4CCc4cc(Cl)cc(Br)c43)CC2)CC1
- Potency (HEK293): 1320 nM (active)
- Potency (HaCat): 10500 nM (active)
- max response (NIH3T3): -22.6%

Structure (SMILES): C#CCC(Cc1cnc2nc(N)nc(N)c2n1)c1ccc(C(=O)N[C@@H](CCC(=O)O)C(=O)O)cc1 (some centres undefined)
- Potency (HaCat): 3320 nM (active)
- Potency (KB-3-1): 146 nM (active)
- Potency (NIH3T3): 332 nM (active)

Structure (SMILES): CC(=O)NCC(=O)N1[C@H]2CC[C@H]1c1cc(Nc3ncc(C(F)(F)F)c(NC4CCC4)n3)ccc12
- Potency (HEK293): 5260 nM (active)
- Potency (HaCat): 132 nM (active)
- Potency (KB-3-1): 1660 nM (active)
- Potency (NIH3T3): 1320 nM (active)

Structure (SMILES): Cc1ccc(-n2[nH]c(C)c(N=Nc3cccc(-c4cccc(C(=O)O)c4)c3O)c2=O)cc1C
- Potency (HaCat): 21100 nM (active)
- max response (KB-3-1): -13.9%

Structure (SMILES): O=C(NC1CC1)c1cccc(-c2ccc3c(NC(=O)C4CC4)n[nH]c3c2)c1
- Potency (KB-3-1): 4180 nM (active)

Structure (SMILES): COc1cccc2c1C(=O)c1c(O)c3c(c(O)c1C2=O)C[C@@](O)(C(=O)CO)C[C@@H]3O[C@H]1C[C@H](N)[C@H](OC2CCCCO2)[C@H](C)O1 (some centres undefined)
- Potency (HB3): 5010 nM (active)
- Potency (ICS): 708 nM (active)
- Potency (JCK): 12600 nM (active)
- Potency (N140): 1580 nM (active)
- Potency (P93_24): 2240 nM (active)
- Potency (P94_40): 2510 nM (active)
- Potency (PAD): 2240 nM (active)
- Potency (PC15): 10000 nM (active)
- Potency (PC26): 7570 nM (active)
- Potency (PC49): 4470 nM (active)
- Potency (SC27B): 2820 nM (active)
- Potency (TAB109): 2510 nM (active)
- Potency (TAB113): 3550 nM (active)
- Potency (TAB165): 2240 nM (active)
- Potency (W2): 601 nM (active)
- Potency (HEK293): 332 nM (active)
- Potency (HaCat): 2350 nM (active)
- Potency (KB-3-1): 833 nM (active)
- Potency (NIH3T3): 590 nM (active)

Structure (SMILES): C=CC(=O)Nc1cc(NC(=O)c2ccc(C)c(NC(=O)c3ccno3)c2)cc(C(F)(F)F)c1
- outcome (HaCat): inactive
- max response (NIH3T3): -0.953%

Structure (SMILES): O=c1c(O)c(-c2ccc(O)c(O)c2)oc2cc(O)ccc12
- outcome (HaCat): inactive

Structure (SMILES): CCCCCCCCCCCC(CC1OC(=O)C1CCCCCC)OC(=O)C(CC(C)C)NC=O (centres undefined)
- Potency (HB3): 1260 nM (active)
- Potency (ICS): 1120 nM (active)
- Potency (JCK): 1000 nM (active)
- Potency (N140): 631 nM (active)
- Potency (P93_24): 891 nM (active)
- Potency (P94_40): 355 nM (active)
- Potency (PC15): 1120 nM (active)
- Potency (PC49): 891 nM (active)
- Potency (SC27B): 447 nM (active)
- Potency (TAB109): 794 nM (active)
- Potency (TAB113): 282 nM (active)
- Potency (TAB165): 398 nM (active)
- Potency (W2): 675 nM (active)
- outcome (HaCat): inactive
- max response (KB-3-1): 7.07%
- max response (NIH3T3): 0.608%

Structure (SMILES): C[N+](C)([O-])CCNc1ccc(NCC[N+](C)(C)[O-])c2c1C(=O)c1c(O)ccc(O)c1C2=O
- Potency (HEK293): 5260 nM (active)
- max response (HaCat): -8.98%
- Potency (NIH3T3): 93.5 nM (active)
